Test systems include NCI-H23 lung; NCI-H226 lung; NCI-H322M lung; HOP-62 NSCLC; NCI-H460 lung; HOP-92 NSCLC; NCI-H522 lung; A549/ATCC NSCLC; 786-0 renal; COLO 205 colon.
Assay in all cases: NCI-60 one-dose screen, 48 h (100 = growth as untreated, 0 = no growth, -100 = all killed)
Settings in all cases: 10 µM unless noted

This is part of a sample that, as a whole, favours compounds with a hit. Of some 83,000 tested, about 20% had one in any assay.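 Single-concentration screen, 48 h exposure, 96-well plates. Endpoint: percent growth. Below 10 = active.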 A number with no mark means an inactive call. Active and inactive are the calls of the source.

Regarding `Nc1nc(=S)c2ncn(C3OC(COP(=O)(O)O)C(O)C3O)c2[nH]1` (stereo not given), the growth is 14.5% with NCI-H23 lung; 32.8% in the assay with NCI-H226 lung; 53.2% with NCI-H322M lung; 20.1% with HOP-62 NSCLC; 8.01% (active) in the assay with NCI-H460 lung; 33.4% in the assay on HOP-92 NSCLC. The growth is -3.01% (active) in the assay with NCI-H522 lung, 32.9% in the assay with A549/ATCC NSCLC, 22.9% in the assay with 786-0 renal and 24.7% in the assay with COLO 205 colon.

As to `C1=CN2CC(c3ccccc3)=NNC2c2ccccc21` (stereo not given), the growth in the assay on NCI-H23 lung was 76.1%; with NCI-H226 lung it was 63.3%; in the assay on NCI-H322M lung it was 86.1%; in the assay on HOP-62 NSCLC it was 72.4%; in the assay on NCI-H460 lung, 98%; in the assay with HOP-92 NSCLC, 76.7%. Moreover, the growth with NCI-H522 lung was 75.5%; with A549/ATCC NSCLC, 95.1%; with 786-0 renal, 99.3%; in the assay with COLO 205 colon, 113%.

With `CCOC(=O)c1cc(-c2ccc([N+](=O)[O-])cc2)n(-c2ccc(C(=O)O)c(O)c2)c1C`, the growth is 58.8% with NCI-H23 lung; 83.5% in the assay with NCI-H226 lung; 103% with NCI-H322M lung; 103% with HOP-62 NSCLC; 65.2% with NCI-H460 lung; 49.6% in the assay with HOP-92 NSCLC. Moreover, the growth is 9.5% (active) in the assay with NCI-H522 lung, 47.7% in the assay on A549/ATCC NSCLC, 71.3% in the assay with 786-0 renal and 99.1% in the assay with COLO 205 colon.

Take `COc1ccc(C(=O)C2C(c3ccc(OC)cc3)CN(C)C23C(=O)Nc2ccccc23)cc1` (stereo not given): the growth in the assay with NCI-H23 lung is 86.1%; in the assay on NCI-H226 lung, 88%; with NCI-H322M lung it was 103%; in the assay on HOP-62 NSCLC it was 94.3%; in the assay on NCI-H460 lung, 97.7%; in the assay on HOP-92 NSCLC, 83%. Moreover, the growth in the assay on NCI-H522 lung is 76.4%; in the assay on A549/ATCC NSCLC, 87.9%; in the assay on 786-0 renal, 96%; with COLO 205 colon it was 105%.

Turning to `CC1(C)CC[C@]2(C(=O)O)CC[C@]3(C)C(=CC[C@@H]4[C@@]5(C)C/C(=C/O)C(=O)C(C)(C)[C@@H]5CC[C@]43C)[C@@H]2C1`, the growth in the assay on NCI-H23 lung was 22.2%; in the assay with NCI-H226 lung, 96.2%; with NCI-H322M lung it was 62.2%; in the assay on HOP-62 NSCLC, 73.1%; in the assay on NCI-H460 lung, 83.6%; in the assay on HOP-92 NSCLC it was 89%. The growth in the assay on NCI-H522 lung is 25.2%; in the assay on A549/ATCC NSCLC it was 89.4%; with 786-0 renal, 84.3%; in the assay with COLO 205 colon, 74.9%.

`COC(=O)CNC(=O)[C@H](Cc1ccccc1)NCc1ccncc1`: the growth in the assay on NCI-H23 lung is 101%; in the assay on NCI-H226 lung, 109%; with NCI-H322M lung, 101%; in the assay on HOP-62 NSCLC it was 97.3%; with NCI-H460 lung, 108%; in the assay on HOP-92 NSCLC, 103%. Further, the growth in the assay on NCI-H522 lung is 84.5%; in the assay on A549/ATCC NSCLC it was 85.6%; in the assay with 786-0 renal, 105%; with COLO 205 colon it was 109%.

Regarding `CC1(c2ccccc2O)NN=C(/N=C/c2cccc([N+](=O)[O-])c2)N1C(Cc1c[nH]c2ccccc12)C(=O)O` (stereo not given), the growth was 80.3% in the assay with NCI-H23 lung; 82.1% with NCI-H226 lung; 97.6% with NCI-H322M lung; 65.8% with HOP-62 NSCLC; 102% in the assay with NCI-H460 lung; 81.2% in the assay on HOP-92 NSCLC. For the same molecule, the growth with NCI-H522 lung is 70.2%; in the assay with A549/ATCC NSCLC, 103%; in the assay on 786-0 renal, 99.5%; with COLO 205 colon, 84%.

Regarding `COc1cc(-c2nc3cc(Cl)c(Cl)cc3[nH]2)ccc1OCC(=O)N=Nc1c(O)[nH]c2ccc([N+](=O)[O-])cc12`, the growth with NCI-H23 lung was 84.3%; with NCI-H226 lung, 92.9%; in the assay on NCI-H322M lung it was 112%; with HOP-62 NSCLC it was 88.7%; with NCI-H460 lung it was 102%; in the assay on HOP-92 NSCLC, 84.2%. The growth with NCI-H522 lung was 89.6%; with A549/ATCC NSCLC, 114%; in the assay on 786-0 renal, 92.1%; in the assay on COLO 205 colon it was 78.5%.

For `Cc1ccccc1Cn1cnc2ccc(-c3cc(NC(=O)c4ccc(NC5CCN(C)CC5)cc4)n[nH]3)cc21`, the growth in the assay on NCI-H23 lung is 75%; in the assay with NCI-H226 lung, 68%; in the assay on NCI-H322M lung it was 83.5%; with HOP-62 NSCLC, 72.3%; in the assay on NCI-H460 lung, 91.9%; with HOP-92 NSCLC it was 92.4%. The growth is 57.2% in the assay with NCI-H522 lung, 84.5% with A549/ATCC NSCLC, 85% in the assay on 786-0 renal and 70.8% with COLO 205 colon.

Take `Cc1ccc(-c2nc3nc(-c4ccccc4)nc(N4CCNCC4)c3o2)cc1`: the growth in the assay with NCI-H23 lung was -73.7% (active); with NCI-H226 lung it was -68.6% (active); with NCI-H322M lung, -95.9% (active); in the assay with HOP-62 NSCLC it was -92.9% (active); with NCI-H460 lung it was -72.4% (active); with HOP-92 NSCLC, -73.5% (active). For the same molecule, the growth in the assay with NCI-H522 lung was -79.2% (active); with A549/ATCC NSCLC it was -84.5% (active); in the assay with 786-0 renal, -84.5% (active); in the assay on COLO 205 colon, -92.4% (active).

In the case of `N#CC1=C(N)Oc2c(sc3c(Br)cccc23)C1c1ccc(F)cc1` (stereo not given), the growth is 31.1% with NCI-H23 lung; 36.6% in the assay with NCI-H226 lung; 41.3% with NCI-H322M lung; 26.3% with HOP-62 NSCLC; 9.57% (active) in the assay on NCI-H460 lung; 41% in the assay with HOP-92 NSCLC. In addition, the growth in the assay with NCI-H522 lung was -6.79% (active); in the assay on A549/ATCC NSCLC, 24.1%; in the assay with 786-0 renal it was 12.2%; in the assay with COLO 205 colon it was -35.7% (active).

The values are drawn from PubChem BioAssay (NCI).
